From PubChem BioAssay
ATXN2 expr inh – ATXN2 expression inhibition | HEK-293 ATXN2-luciferase reporter, luminescence, 24 h | actives 0.72% (n = 360,000) | Potency, µM (titrated, usually from 57 µM), actives largely listed as inhibitors; further: nearly all actives have a fitted effect of over 55% in size
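ATXN2-luciferase reporter cells (luciferase flanked by upstream and downstream ATXN2 gene portions) were treated 24 h at 37 °C with compounds at up to 57 uM. SteadyGlo luminescence gave expression; GF-AFC fluorescence gave viability.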
HepG2 viability – counter-screen for TGF-b inhibitors: cytotoxicity in HepG2 cells | AID 588856 | HepG2 CAGA-GFP viability, ATP luminescence, 18 h | actives 0.76% (n = 410,000) | Potency, µM (series often up to 46.1 µM), usual class: cytotoxic
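CellTiter-Glo luminescence gave cytotoxicity after 18 hours at 37 degrees C. The cells were HepG2 CAGA-GFP in 1% FBS DMEM, stimulated with 500 pg/mL TGF-beta after compound addition. %Activity was normalised to no-cell wells (complete cell-killing) and DMSO (no toxicity), and curves were fitted and classified.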
ATXN viability – cell viability loss in ATXN counter-screen. AID 651635. actives 0.49% (n = 400,000). S2 cells (HEK-293 line with an ATXN2-luciferase reporter) viability, CellTiter-Fluor protease fluorescence, 24 h. Potency, µM (doses to about 56.7 µM), actives largely listed as cytotoxic; further: nearly all actives have a fitted effect of over 40% in size
Gal4-VP16 FLuc – Gal4-VP16 reporter inhibition counter-screen. Drosophila S2 Gal4-VP16 UAS-luciferase, luminescence, 20 h. Potency, µM (titrated, usually from 53.6 µM), hits mostly inhibitors. actives 3.5% (n = 310,000);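 further: Gal4-VP16 expression switched on by copper sulfate through the metallothionein promoter; nearly all actives have a fitted effect of over 50% in size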
TGFb SMAD3 inh – blocks TGF-b signaling; Potency, µM (series often up to 46.1 µM), most hits filed as inhibitors; HepG2 CAGA-GFP TGF-b/SMAD3 reporter, GFP fluorescence, 18 h; TGF-beta stimulated, 500 pg/mL final; actives 1.2% (n = 410,000); further: nearly all actives have a fitted effect of over 65% in size
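Smad-responsive CAGA-GFP expression was quantified in HEPG2 cells exposed to compounds and 500 pg/mL final TGF-beta for 18 h at 37 degrees C; unstimulated wells defined full inhibition.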
RORg inh – blocks mouse ROR gamma transcriptional activity | Drosophila S2 Gal4-RORgamma UAS-luciferase reporter, 20 h | AID 2551 | P51450 | actives 5.4% (n = 310,000) | Potency, µM (top dose mostly 53.6 µM), hits mostly inhibitors; further: nearly all actives have a fitted effect of over 60% in size
Target sequence (P51450 whole entry, looked up, the tested form may be a part): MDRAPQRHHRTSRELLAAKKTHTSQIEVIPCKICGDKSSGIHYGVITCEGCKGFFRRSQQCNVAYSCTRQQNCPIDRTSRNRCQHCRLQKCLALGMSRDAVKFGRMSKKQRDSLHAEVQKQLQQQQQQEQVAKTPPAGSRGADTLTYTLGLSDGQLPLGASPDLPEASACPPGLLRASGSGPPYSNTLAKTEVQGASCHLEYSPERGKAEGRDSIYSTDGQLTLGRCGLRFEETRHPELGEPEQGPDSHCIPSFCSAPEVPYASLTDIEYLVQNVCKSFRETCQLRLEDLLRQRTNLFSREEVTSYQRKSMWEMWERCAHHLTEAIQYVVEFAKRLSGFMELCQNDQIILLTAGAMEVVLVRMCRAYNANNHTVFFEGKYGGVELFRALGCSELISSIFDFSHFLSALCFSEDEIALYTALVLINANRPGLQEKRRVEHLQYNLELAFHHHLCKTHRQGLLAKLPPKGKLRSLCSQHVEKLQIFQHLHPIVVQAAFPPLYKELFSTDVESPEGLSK
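ROR gamma transcriptional activity was tracked as Gal4-UAS luciferase output in stably transfected Drosophila Schneider cells, with compound added 1 hr before 700 uM copper sulfate induction and a 20 hr ambient-temperature incubation.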
Of the large screens only hits and unclear results are named; the others gave an inactive call. An excerpt weighted towards active compounds, which were near 6.1% of everything screened. The call rests on the fitted dose curve; in most records, active means well fitted curve in the direction sought with a large enough effect; inconclusive means small, poorly fitted or top-dose-only effect, or another doubt; inactive means no such curve, though single readings can be large; an effect the other way counts as inactive or inconclusive.

Cc1cc(N/N=C/c2ccc(F)cc2)nc(-n2nc(C)cc2C)n1	Gal4-VP16 FLuc 0.316µM, TGFb SMAD3 inh inconclusive, RORg inh 0.0794µM
CCOc1cc(C(=O)NCc2ccc3c(c2)CCN3C(=O)CC)cc(OCC)c1OCC	TGFb SMAD3 inh inconclusive (no result: Gal4-VP16 FLuc, RORg inh)
Cc1c(Cl)cccc1NC(=O)c1cnc2sc(N3CCCC3)nn2c1=O	none (no result: ATXN2 expr inh, ATXN viability, Gal4-VP16 FLuc, RORg inh)
N#Cc1c(NCc2ccccc2)ccnc1NCc1cccnc1	Gal4-VP16 FLuc 10µM, RORg inh inconclusive
O=C(CCc1ccccc1)N/N=C/c1cc(Br)ccc1O	ATXN2 expr inh inconclusive, TGFb SMAD3 inh inconclusive
CCOc1ccc(NC(=O)CSc2nc(-c3cccc(Cl)c3)nc3c2Cc2c(CO)cnc(C)c2O3)cc1	none (no result: Gal4-VP16 FLuc, RORg inh)
Cc1cccc(N2CCN(S(=O)(=O)c3ccc4c(c3)C(C)(C)C(=O)N4C)CC2)c1C	ATXN2 expr inh inconclusive
Cc1ccc(NC(=S)NCc2ccc(S(N)(=O)=O)cc2)c(C)c1	none
Cc1ccc([N+](=O)[O-])cc1NC(=S)NCCc1ccccc1	Gal4-VP16 FLuc inconclusive, RORg inh 13µM
COC(=O)c1[nH]c2c(c1C)C(=O)CC(c1ccc(OC)cc1)C2 (configuration not stated)	none
c1coc(CNc2nc(-c3ccncc3)cs2)c1	RORg inh inconclusive
CC(=O)O[C@@H]1C(=O)O[C@@H]2[C@H]1OC(=O)[C@@H]2OC(C)=O	none (no result: HepG2 viability, Gal4-VP16 FLuc, TGFb SMAD3 inh, RORg inh)
COc1ccc(CNC(=O)C2CCCN(C(=O)c3cnn(-c4ccc(F)cc4)c3-n3cccc3)C2)cc1 (configuration not stated)	none (no result: Gal4-VP16 FLuc, RORg inh)
Cc1ccc(-c2nn(-c3ccccc3)cc2CC(=S)N2CCOCC2)cc1	Gal4-VP16 FLuc inconclusive, TGFb SMAD3 inh inconclusive, RORg inh 17.8µM (no result: ATXN2 expr inh)
CNS(=O)(=O)c1cn(CC(=O)N2CCN(c3cccc(Cl)c3)CC2)cc1S(=O)(=O)NC	none (no result: ATXN2 expr inh, ATXN viability, Gal4-VP16 FLuc, RORg inh)
COc1cc2ccccc2cc1C(=O)Nc1ccc(N2CCN(C(=O)C(C)C)CC2)cc1	ATXN viability inconclusive, Gal4-VP16 FLuc inconclusive (no result: ATXN2 expr inh)
Cc1ccc(C(C)NC(=S)NCc2ccc(F)cc2)c(C)c1 (configuration not stated)	Gal4-VP16 FLuc 4.47µM, TGFb SMAD3 inh inconclusive, RORg inh 2.51µM
N=c1oc2ccc3ccccc3c2cc1C(N)=S	Gal4-VP16 FLuc inconclusive, RORg inh 6.31µM (no result: ATXN2 expr inh)
N=C1C(c2nc3ccccc3[nH]2)=C(O)CN1c1ccccc1	Gal4-VP16 FLuc inconclusive, TGFb SMAD3 inh inconclusive, RORg inh 14µM
Cn1cc([C@@H]2C[C@H]3CN(Cc4cccc(Cl)c4)C(=O)[C@]34CCCN24)c(-c2ccccc2)n1	ATXN2 expr inh inconclusive, ATXN viability inconclusive, Gal4-VP16 FLuc 4µM, TGFb SMAD3 inh inconclusive, RORg inh inconclusive
Cc1ccc(C(=O)Nc2ccc3oc(-c4cc(Br)ccc4Cl)nc3c2)cc1	none (no result: Gal4-VP16 FLuc, RORg inh)
Cc1onc(-c2c(F)cccc2Cl)c1C(=O)NC1=NCCS1	Gal4-VP16 FLuc 22.4µM, RORg inh 14.1µM
CN(C)c1ncc2nc(CCc3ccccc3)c(=O)n(CCC#N)c2n1	none (no result: ATXN2 expr inh, HepG2 viability, ATXN viability, TGFb SMAD3 inh)
Cc1ccc(C(=O)Nc2c(-c3cccs3)c(=O)c3ccccc3n2C)cc1	HepG2 viability 14.1µM, ATXN viability inconclusive, TGFb SMAD3 inh inconclusive
Cc1ccc(C(=O)c2cc(O)c(O)c([N+](=O)[O-])c2)cc1	none (no result: HepG2 viability, Gal4-VP16 FLuc, TGFb SMAD3 inh, RORg inh)
CN(C)CC1CCC/C(=C\c2ccc(OC(=O)/C=C/c3ccccc3)cc2)C1=O (configuration not stated)	ATXN2 expr inh 25µM (no result: ATXN viability, Gal4-VP16 FLuc, RORg inh)
CCCC1S/C(=N/N=C/c2ccco2)NC1=O (configuration not stated)	Gal4-VP16 FLuc 3.16µM, RORg inh 1.58µM
CCCn1c(COc2ccccc2)nc2ccccc21	RORg inh 13µM
COc1ccc2oc(-c3ccc(O)cc3)cc(=O)c2c1	Gal4-VP16 FLuc 25µM, RORg inh 25µM (no result: ATXN2 expr inh, HepG2 viability, ATXN viability, TGFb SMAD3 inh)
O=C(Cc1ccccc1)N/N=C/c1ccc([N+](=O)[O-])s1	Gal4-VP16 FLuc inconclusive, TGFb SMAD3 inh inconclusive, RORg inh inconclusive
CCCCn1c(SC(C)C(N)=O)nc2cc(C(=O)OC)ccc2c1=O (configuration not stated)	RORg inh 14.1µM
CCCc1cc(Nc2ccccc2)n2ncnc2n1	none (no result: ATXN2 expr inh)
CN(C)c1cccc(C(=O)Nc2ccc(N3CCOCC3)cc2)c1	RORg inh inconclusive
CCOc1cc(CNCCO)cc(Br)c1OCc1ccccc1Cl	TGFb SMAD3 inh inconclusive
O=C(NC(=S)Nc1ccc(N2CCOCC2)cc1)c1cncc(Br)c1	Gal4-VP16 FLuc 8.9µM, RORg inh 5µM
O=C(Nc1nccs1)c1cc(-c2ccccc2)nc2ccccc12	Gal4-VP16 FLuc inconclusive, RORg inh 11µM
COc1ccc(CCNc2nc(SCc3ccc(Cl)cc3)nc3ccccc23)cc1OC	none (no result: ATXN2 expr inh, ATXN viability, Gal4-VP16 FLuc, RORg inh)
Fc1ccc(C(c2ccc(F)cc2)N2CCN(C/C=C/c3ccccc3)CC2)cc1	HepG2 viability 6.31µM, ATXN viability inconclusive, Gal4-VP16 FLuc inconclusive, TGFb SMAD3 inh inconclusive
COc1ccc(CN(C(=O)c2cccs2)C(C(=O)NC2CCCCC2)c2ccc3ncccc3c2)cc1 (configuration not stated)	ATXN viability inconclusive, RORg inh 35µM
Cc1ccc(NC(=O)CC2Nc3cccc4cccc(c34)NC2=O)cc1 (configuration not stated)	TGFb SMAD3 inh 11.2µM (no result: ATXN2 expr inh, ATXN viability, Gal4-VP16 FLuc, RORg inh)
COc1ccc(/C=C/C(=O)c2ccc(C)c([N+](=O)[O-])c2)cc1O	HepG2 viability 20µM, Gal4-VP16 FLuc 15.8µM, TGFb SMAD3 inh 17.8µM
Cc1ccc(CCNC(=O)C2COc3ccccc3C2)cc1 (configuration not stated)	TGFb SMAD3 inh inconclusive (no result: Gal4-VP16 FLuc, RORg inh)
